Assay results: PubChem BioAssay
The source made the active and inactive calls.

How the values were obtained:
[1] = tested on: Human papillomavirus type 1a protein E7 (residues 44-93); test: HPV1a E7 fragment binders on microarrays, primary screen, biochemical, small-molecule microarray, residues 44-93, 635 nm fluorescence (AID 1108); conditions: small-molecule microarray binding, fluorescence 635 nm; higher = more signal;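 also: E7 fragment applied at 1 µg/mL in TBST for 1 h at 4 C; score combines spot fluorescence with its signal to noise ratio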
[2] = modulators of HCV replicon luciferase signal, primary screen, HCV replication inhibitor project, Huh7 cells, luciferase reporter (AID 1109); conditions: 48 h, higher = more signal;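 also: huh7 hepatoma cells harbouring a luciferase neomycin HCV replicon reporter; luciferase luminescence as measure of HCV replicon replication; test concentration not given here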
[3] = target: Left-right determination factor 2 (Homo sapiens) (UniProt O00292); test: LEFTY2 binders on small-molecule microarrays, primary screen, biochemical, small-molecule microarray, 635 nm fluorescence scan (AID 1110); conditions: LEFTY2 binding, higher = more signal
[4] = target: Calmodulin-1 (Homo sapiens) (UniProt P0DP23); test: CALM1 binders on microarrays, EGTA buffer, profiling panel, biochemical, small-molecule microarray, Cy5-labelled CALM1 (AID 1111); conditions: Cy5-CALM1 binding fluorescence, higher = more signal;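 also: labelled calmodulin applied in Tris saline Tween buffer holding calcium plus EGTA and DTT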
[5] = target: Calmodulin-1 (Homo sapiens) (UniProt P0DP23); test: calcium-bound CALM1 binders on microarrays, profiling panel, artefact control for SMM control-protein annotation, biochemical, small-molecule microarray, Cy5-labelled CALM1, plus calcium (AID 1112); conditions: Cy5-CALM1 binding fluorescence, higher = more signal;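 also: score merges spot fluorescence with signal to noise from triplicate slides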
[6] = small-molecule microarray binders of probe aWnt5a, primary screen, biochemical, biotinylated probe, 635/667 nm fluorescence (AID 1113); conditions: higher = more signal;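 also: score merges 667 nm fluorescence intensity with signal-to-noise per printed feature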
[7] = small-molecule microarray binders of probe aShh, primary screen, biochemical, biotinylated probe, 635/667 nm fluorescence (AID 1114); conditions: higher = more signal;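 also: probe is biotin-labelled aShh protein from a stem cell growth factor screen; measures binding of labelled protein to compounds printed on the slide; score merges feature fluorescence at 667 nm with signal-to-noise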
[8] = small-molecule microarray binders of probe aNog, primary screen, biochemical, biotinylated probe, 635/667 nm fluorescence (AID 1115); conditions: higher = more signal;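 also: probe is biotinylated aNog protein used at 0.15 µg/mL for 1 h at 4 C; z-score combines 667 nm fluorescence of each spot with its signal to noise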
[9] = target: Torsin-1A-interacting protein 1 (Homo sapiens) (UniProt Q5JTV8); test: LAP1 binders from COS7 cell lysate, primary screen, small-molecule microarray, 635/667 nm fluorescence (AID 1116); conditions: COS7-hLAP1 lysate binding, 635 nm fluorescence, higher = more signal
[10] = target: Alpha-bungarotoxin (Bungarus multicinctus) (UniProt P60615); test: alpha-bungarotoxin binders on microarray, profiling panel, artefact control for SMM control protein annotation, biochemical, small-molecule microarray, Alexa647 label, 635/667 nm fluorescence (AID 1117); conditions: alpha-BTX-A647 binding fluorescence, higher = more signal
[11] = target: Albumin (Bos taurus) (UniProt P02769); test: bovine serum albumin binders on microarray, profiling panel, artefact control for SMM control protein annotation, biochemical, small-molecule microarray, Alexa647 label, 635/667 nm fluorescence (AID 1118); conditions: BSA-A647 binding, fluorescence 635 nm, higher = more signal;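 also: score merges 667 nm emission intensity and signal-to-noise per printed compound spot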
[12] = small-molecule microarray binders of probe aXIP, primary screen, biochemical, NeuroSMM set, 635/667 nm fluorescence (AID 1119); conditions: higher = more signal, called active from +8 up or from −8 down;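 also: probe is the protein aXip251-270 applied at 1 µg/mL to compound-printed slides; binding of probe to printed compounds measured as 667 nm fluorescence plus signal to noise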
[13] = small-molecule binders of probe aNOTCH3, primary screen, biochemical, small-molecule microarray, 635/667 nm fluorescence (AID 1120); conditions: higher = more signal;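 also: probe is a biotin-tagged antibody raised against NOTCH3 rather than NOTCH3 protein; score merges spot fluorescence near 667 nm with spot signal to noise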
[14] = small-molecule binders of probe aNOTCH2, primary screen, biochemical, small-molecule microarray, 635/667 nm fluorescence (AID 1121); conditions: higher = more signal;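 also: score merges feature fluorescence read at 667 nm with its signal to noise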
[15] = target: Carbonic anhydrase 2 (Homo sapiens) (UniProt P00918); test: CAII small-molecule binders, profiling panel, biochemical, small-molecule microarray, Alexa647-labelled CAII (AID 1122); conditions: CAII-A647 binding fluorescence, higher = more signal
[16] = COS7 lysate on small-molecule microarray, probe aHis, 635 nm (AID 1123); conditions: COS7 cell lysate, fluorescence, higher = more signal;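 also: z-score combines 667nm fluorescence intensity with signal-to-noise per printed compound spot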
[17] = compound binding in COS7 lysate, probe aLAP1, primary screen, cell lysate, small-molecule microarray (AID 1124); conditions: probe aLAP1, fluorescence, higher = more signal;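 also: lysate comes from COS7 cells expressing LAP1 and is applied at 0.3 µg/mL; score merges spot fluorescence near 667 nm with signal-to-noise over triplicate slides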
[18] = tested on: Sam68 (KHDRBS1); test: Sam68 small-molecule binders, primary screen, biochemical, small-molecule microarray, 635 nm fluorescence (AID 1125); conditions: small-molecule microarray binding, higher = more signal;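 also: score merges 667 nm channel intensity with signal to noise over triplicate slides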
[19] = tested on: Chordin-like protein 2 (CHRDL2); test: CHRDL2 small-molecule binders, primary screen, biochemical, small-molecule microarray, 635 nm fluorescence (AID 1126); conditions: small-molecule microarray binding, fluorescence 635 nm; higher = more signal;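 also: printed compound slides probed with Chrdl2 protein at 4 µg/mL for 1 h at 4 C; score merges 667 nm emission intensity with signal to noise over three replicate slides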
[20] = target: Concanavalin-A (Canavalia ensiformis) (UniProt P02866); test: ConA small-molecule binders, primary screen, artefact control for SMM control protein annotation, biochemical, small-molecule microarray, Alexa647 label, 635 nm (AID 1127); conditions: ConA-A647 binding fluorescence, higher = more signal;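 also: z combines 667 nm emission intensity with signal-to-noise across three replicate slides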
Concanavalin-A (Canavalia ensiformis), sequence (P02866 whole entry, looked up): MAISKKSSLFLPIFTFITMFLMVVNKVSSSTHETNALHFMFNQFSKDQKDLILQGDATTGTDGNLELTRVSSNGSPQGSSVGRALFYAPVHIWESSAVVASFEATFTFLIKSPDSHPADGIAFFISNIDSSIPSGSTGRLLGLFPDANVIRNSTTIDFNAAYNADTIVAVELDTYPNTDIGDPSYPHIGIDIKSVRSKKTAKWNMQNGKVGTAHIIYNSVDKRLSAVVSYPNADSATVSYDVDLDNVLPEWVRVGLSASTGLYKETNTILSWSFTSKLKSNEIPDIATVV

Albumin (Bos taurus), sequence (P02769 whole entry, looked up): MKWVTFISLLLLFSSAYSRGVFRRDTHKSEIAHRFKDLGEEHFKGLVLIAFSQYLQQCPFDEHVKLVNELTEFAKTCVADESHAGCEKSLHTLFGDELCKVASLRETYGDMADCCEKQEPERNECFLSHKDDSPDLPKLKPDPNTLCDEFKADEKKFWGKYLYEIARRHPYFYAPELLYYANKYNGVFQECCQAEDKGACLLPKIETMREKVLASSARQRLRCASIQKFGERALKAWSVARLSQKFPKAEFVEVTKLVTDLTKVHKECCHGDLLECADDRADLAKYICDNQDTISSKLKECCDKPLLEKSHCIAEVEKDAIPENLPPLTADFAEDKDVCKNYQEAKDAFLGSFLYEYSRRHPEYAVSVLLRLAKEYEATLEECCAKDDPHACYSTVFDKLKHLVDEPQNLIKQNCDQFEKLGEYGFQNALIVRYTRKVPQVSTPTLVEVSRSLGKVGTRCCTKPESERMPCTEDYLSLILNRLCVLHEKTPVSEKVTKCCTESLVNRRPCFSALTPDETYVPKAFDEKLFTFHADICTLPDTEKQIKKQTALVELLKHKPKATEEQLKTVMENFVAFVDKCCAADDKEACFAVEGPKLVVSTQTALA
Left-right determination factor 2 (Homo sapiens), sequence (O00292 whole entry, looked up): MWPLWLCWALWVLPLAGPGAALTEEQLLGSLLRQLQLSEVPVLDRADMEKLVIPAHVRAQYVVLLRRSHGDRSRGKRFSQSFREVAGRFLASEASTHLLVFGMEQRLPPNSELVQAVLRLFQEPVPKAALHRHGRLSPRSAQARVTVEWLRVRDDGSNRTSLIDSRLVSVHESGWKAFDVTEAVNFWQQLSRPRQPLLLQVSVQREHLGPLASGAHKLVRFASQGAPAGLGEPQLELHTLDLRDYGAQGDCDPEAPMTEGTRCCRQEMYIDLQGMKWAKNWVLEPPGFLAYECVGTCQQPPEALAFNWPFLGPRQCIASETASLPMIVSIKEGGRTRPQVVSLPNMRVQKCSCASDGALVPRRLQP
Torsin-1A-interacting protein 1 (Homo sapiens), sequence (Q5JTV8 whole entry, looked up): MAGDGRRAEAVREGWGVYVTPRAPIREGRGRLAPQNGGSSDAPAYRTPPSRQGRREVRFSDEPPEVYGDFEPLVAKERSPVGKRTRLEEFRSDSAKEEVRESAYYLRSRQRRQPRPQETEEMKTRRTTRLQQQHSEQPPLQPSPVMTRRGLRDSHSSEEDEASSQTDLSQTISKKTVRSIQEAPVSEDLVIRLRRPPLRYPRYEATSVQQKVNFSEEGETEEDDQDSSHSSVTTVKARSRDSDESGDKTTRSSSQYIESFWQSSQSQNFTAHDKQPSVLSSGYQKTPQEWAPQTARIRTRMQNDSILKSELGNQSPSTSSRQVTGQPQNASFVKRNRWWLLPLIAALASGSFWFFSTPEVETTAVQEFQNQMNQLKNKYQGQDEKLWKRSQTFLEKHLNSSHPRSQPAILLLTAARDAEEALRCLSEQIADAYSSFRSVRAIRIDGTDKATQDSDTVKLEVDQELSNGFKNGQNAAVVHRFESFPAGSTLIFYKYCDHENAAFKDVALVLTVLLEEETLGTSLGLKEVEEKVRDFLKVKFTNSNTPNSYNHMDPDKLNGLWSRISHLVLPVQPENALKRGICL
Alpha-bungarotoxin (Bungarus multicinctus), sequence (P60615 whole entry, looked up): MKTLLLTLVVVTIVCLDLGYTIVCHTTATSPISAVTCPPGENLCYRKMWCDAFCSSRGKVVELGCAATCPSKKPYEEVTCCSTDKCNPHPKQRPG

Compound | composite z-score [1] | z-score [2] | composite z-score [3] | composite z-score [4] | composite z-score [5] | composite z-score [6] | composite z-score [7] | composite z-score [8] | composite z-score [9] | composite z-score [10] | composite z-score [11] | composite Z-score [12] | composite z-score [13] | composite z-score [14] | composite z-score [15] | composite z-score [16] | composite z-score [17] | composite z-score [18] | composite z-score [19] | composite z-score [20]
COC(=O)C[C@H]1O[C@]2(C(=O)N(C)c3ccccc32)[C@@H](C)[C@@H]1[Si](C)(C)c1ccc(OC)cc1 | 0.353 | -2 | 1.02 | 0.0348 | -0.327 | 0.0502 | -0.271 | -0.141 | 0.335 | 0.449 | 0.163 | -0.211 (inactive) | 0.0185 | -0.135 | 0.158 | 0.342 | 0.494 | 0.567 | 0.291 | 0.598
Cc1ccc(S[C@]2(C(=O)NCCCN(C)C)CC(=O)N(Cc3ccccc3)[C@@H]2c2ccc(CO)cc2I)cc1 | 0.544 | -2.94 | -0.941 | 0.453 | 0.728 | -0.091 | 0.0756 | 1.09 | 0.0632 | 0.913 | 0.717 | 0.35 (inactive) | 0.0762 | -0.0771 | 0.688 | 2 | 0.755 | -0.381 | -0.855 | 0.362
COc1ccc([Si](C)(C)[C@@H]2[C@@H](CCO)O[C@]3(C(=O)N(Cc4ccccc4)c4ccccc43)[C@H]2C)cc1 | 0.566 | -1.84 | 0.224 | 0.398 | 0.49 | -0.148 | -0.217 | 0.202 | 0.526 | 0.124 | 0.152 | 0.158 (inactive) | -0.113 | -0.125 | -0.0193 | 0.141 | 0.0521 | 0.555 | -0.0822 | 0.421
NC(=O)NCC#Cc1ccc2c(c1)[C@]1(C(=O)N2)[C@H](C(=O)N2CCCCCCC2)[C@H]2C(=O)O[C@H](c3ccccc3)[C@H](c3ccccc3)N2[C@@H]1c1ccccc1OCCO | 1.37 | -1.54 | 1.46 | 2.99 | 1.69 | 1.31 | 2.38 | 2.29 | 5.01 | 2.63 | 0.408 | 4.79 (inactive) | 1.43 | 0.985 | 0.953 | 4.03 | 1.26 | 1.31 | 1.56 | 1.11
COc1ccc(C(=O)Nc2ccc(CN3C(=O)[C@]4(O[C@H](CCn5cc(CCO)nn5)[C@@H]([Si](C)(C)c5ccc(OC)cc5)[C@@H]4C)c4ccccc43)cc2)cc1 | 1.05 | -5.06 | 0.465 | 0.62 | -0.0683 | 0.0857 | 0.199 | -0.363 | 0.793 | 1.31 | -0.343 | -0.213 (inactive) | 0.391 | -0.0649 | 0.697 | 0.88 | -0.153 | 1.32 | 0.276 | 1.15
C[C@@H]1CC[C@H]2C(=O)N3[C@@H](CC[C@@H](C)[C@@H]3c3cccc(N4CCOCC4)c3)C(=O)N2[C@H]1c1cccc(N2CCOCC2)c1 | 0.384 | 0.27 | 0.676 | -0.413 | -0.403 | -0.0478 | 0.51 | -0.459 | 0.653 | 1.03 | 0.0915 | -0.354 (inactive) | -0.344 | -0.217 | 0.477 | 0.8 | 0.581 | 0.594 | 0.902 | 1.04
